Test [1] can be described thus: ATG_CRE_CIS: Attagene CIS-FACTORIAL HepG2 Assay for human cAMP Responsive Element (CRE) binding protein 3 (AID 2282926). To be noted: HepG2 CRE cis-reporter, Attagene multiplexed mRNA; actives raise or lower the signal. The method, boiled down:
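Liver-derived HepG2, transfected with a CRE-containing reporter panel, exposed 24 h; transcript levels sized and quantified by capillary electrophoresis of labelled amplicons; signal changes either way referenced to vehicle.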

Test [2] concerns the target CCAAT/enhancer-binding protein beta (Homo sapiens) (UniProt P17676). As to the kind of experiment: ATG_C_EBP_CIS: Attagene CIS-FACTORIAL HepG2 Assay for human CCAAT/Enhancer Binding Protein (C/EBP) beta (AID 2282927). To be noted: HepG2 Attagene cis-factorial transcription factor reporter; actives raise or lower the signal. The method in brief:
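Transiently transfected HepG2 (MRTU library, endogenous TF-driven promoters); 24 h dosing; total RNA → oligo(dT) RT → PCR → 6-FAM primer extension → HpaI digest → CE; fit bidirectionally vs DMSO.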

Test [3] is described as follows: ATG_CMV_CIS: Attagene CIS-FACTORIAL HepG2 Assay for human CMV (Internal Marker) (AID 2282928).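 Also: endpoint acts as a background internal control marker rather than a target.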 To be noted: HepG2 CMV promoter reporter, transcription factor profiling; actives raise or lower the signal. The method, boiled down:
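Bidirectional fits against DMSO are applied to reporter mRNA, read by RT-PCR with capillary electrophoresis, from HepG2 cells exposed 24 h. The endpoint serves as an internal CMV background marker within the cis-factorial reporter panel.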

Test [4] concerns the target Aryl hydrocarbon receptor (Homo sapiens) (UniProt P35869). Kind of test: ATG_Ahr_CIS: Attagene CIS-FACTORIAL HepG2 Assay for human Aryl Hydrocarbon Receptor (Ahr) (AID 2282930). To be noted: HepG2 AhR cis-factorial reporter transcription; actives raise or lower the signal. The method, boiled down:
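Read-out: reporter mRNA quantified by RT-PCR with fluorescent primer extension and capillary electrophoresis. Human HepG2 liver cells carried transfected cis-promoter reporter units and were exposed to chemical for 24 h; gain or loss fitted relative to DMSO.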

Test [5] in a line: ATG_AP_1_CIS: Attagene CIS-FACTORIAL HepG2 Assay for human Activator Protein 1 (AP-1) (AID 2282931). To be noted: HepG2 Attagene cis-factorial AP-1 reporter mRNA; actives raise or lower the signal. The method in brief:
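Cis-regulated reporter units transiently expressed in HepG2 report endogenous transcription-factor activity. Signal: reporter mRNA at 24 h, via RT-PCR and fluorescent capillary electrophoresis. Endpoint derived by bidirectional fitting, DMSO as negative control.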

The nature of test [6]: ATG_AP_2_CIS: Attagene CIS-FACTORIAL HepG2 Assay for human Activator Protein 2 (AP-2) (AID 2282932). To be noted: HepG2 AP-2 cis-reporter, Attagene transcription factor profiling; actives raise or lower the signal. The method in brief: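 Read-out: fluorescent reporter mRNA via RT-PCR and capillary electrophoresis, 24 h post-dose in transiently transfected HepG2. Endogenous factors drive cis-promoter reporters; gain or loss of signal fitted bidirectionally against DMSO.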

Test [7] in a line: ATG_BRE_CIS: Attagene CIS-FACTORIAL HepG2 Assay for human Bone Morphogenetic Protein (BMP) Response Element (BRE) (AID 2282933). To be noted: HepG2 BMP response element reporter, Attagene transcription factor profiling; actives raise or lower the signal. The method, boiled down: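 HepG2 cells transiently transfected with multiplexed cis-element reporter units were dosed with chemical for 24 h. Reporter mRNA was measured by RT-PCR with fluorescent labelling, HpaI digestion and capillary electrophoresis; bidirectional fitting relative to DMSO.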

Test [8] has as its target Retinoic acid receptor alpha (Homo sapiens) (UniProt P10276). Kind of test: ATG_DR5_RAR_CIS: Attagene CIS-FACTORIAL HepG2 Assay for human Retinoic Acid Receptor Alpha (RARE), DR5 submotif (AID 2282934). To be noted: HepG2 Attagene cis-factorial RARE DR5 reporter, mRNA; actives raise or lower the signal. The method in brief: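 Read-out: DR5-driven reporter transcript measured by RT-PCR, 6-FAM primer extension, HpaI digest and capillary electrophoresis. Human HepG2 liver cells carry transiently transfected cis-element reporter constructs; dosing lasts 24 h. Gain or loss of signal fitted against DMSO baseline.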

For test [9], the target named is Transcription factor E2F1 (Homo sapiens) (UniProt Q01094). As to the kind of experiment: ATG_E2F_CIS: Attagene CIS-FACTORIAL HepG2 Assay for human E2F Transcription Factor 1 (AID 2282935). To be noted: HepG2 Attagene cis-reporter, E2F reporter RNA transcripts; actives raise or lower the signal. The method, boiled down:
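Transient MRTU transfection of HepG2; 24 h compound exposure; RNA → oligo(dT) RT → PCR → FAM label → HpaI cut → CE fluorescence. Gain/loss of signal fit against DMSO.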

Test [10] can be described thus: ATG_E_Box_CIS: Attagene CIS-FACTORIAL HepG2 Assay for human Enhancer Box (E-box) (AID 2282936). To be noted: HepG2 E-box cis-reporter transcription, actives raise or lower the signal. The method in brief: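 Transiently transfected HepG2, endogenous TF-driven reporters, 24 h dosing. Readout: RT-PCR plus capillary electrophoresis of fluorescent reporter fragments. Gain or loss of signal fitted bidirectionally against DMSO baseline.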

The nature of test [11]: ATG_M_61_CIS: Attagene CIS-FACTORIAL HepG2 Assay for M61 Transcription Factor (Internal Marker) (AID 2282937). To be noted: HepG2 Attagene CIS-FACTORIAL M61 internal marker reporter; actives raise or lower the signal. The method, boiled down: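 Background-control endpoint: HepG2 cells with cis-regulated reporter constructs, 24 h exposure, reporter mRNA detected via fluorescent primer extension and capillary electrophoresis; values from bidirectional fitting with DMSO baseline.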

The nature of test [12]: ATG_EGR_CIS: Attagene CIS-FACTORIAL HepG2 Assay for human Early Growth Response 1 (EGR1) (AID 2282938). To be noted: HepG2 Attagene CIS-FACTORIAL EGR reporter mRNA; actives raise or lower the signal. The method in brief:
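Endpoint derived by bidirectional fitting versus DMSO vehicle. Method: cis-promoter reporter units transfected into HepG2, 24 h dosing, RNA isolation, RT-PCR with 6-FAM primer extension and HpaI digestion, then capillary electrophoresis fluorescence detection.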

The nature of test [13]: ATG_M_19_CIS: Attagene CIS-FACTORIAL HepG2 Assay for M19 Transcription Factor (Internal Marker) (AID 2282939). To be noted: HepG2 Attagene CIS-FACTORIAL M19 internal marker reporter; actives raise or lower the signal. The method in brief: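 HepG2 cells transiently transfected with cis-regulated multiple reporter transcription units were dosed for 24 h; reporter mRNA was quantified by RT-PCR, 6-FAM primer-extension labelling, HpaI digestion and capillary electrophoresis, with bidirectional fitting against DMSO baseline.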

Test [14] can be described thus: ATG_Ets_CIS: Attagene CIS-FACTORIAL HepG2 Assay for human Erythroblast Transformation Specific (ETS) (AID 2282941). To be noted: HepG2 ETS cis-reporter transcription, actives raise or lower the signal. The method in brief: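 Endogenous transcription factor activity read as reporter mRNA via RT-PCR and capillary electrophoresis, with gain or loss fitted bidirectionally against DMSO. Human HepG2 liver cells, transiently transfected CIS reporter constructs, 24 h exposure.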

Test [15] addresses Hepatocyte nuclear factor 3-beta (Homo sapiens) (UniProt Q9Y261). As to the kind of experiment: ATG_FoxA2_CIS: Attagene CIS-FACTORIAL HepG2 Assay for human Forkhead box A2 (FOXA2) (AID 2282942). To be noted: HepG2 cis-reporter transcription factor activity, 24 h; actives raise or lower the signal. The method in brief:
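Measured: reporter mRNA induction or loss in HepG2 transiently carrying multiple cis-regulated reporter units, 24 h after dosing. Quantified by RT-PCR plus capillary electrophoresis, normalised to DMSO.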

A short description of test [16]: ATG_FoxO_CIS: Attagene CIS-FACTORIAL HepG2 Assay for human Forkhead box O (FoxO) (AID 2282943). To be noted: HepG2 Attagene cis-reporter, FoxO element, mRNA; actives raise or lower the signal. The method in brief:
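Read-out: fluorescence of 6-FAM-labelled reporter cDNA fragments resolved by capillary electrophoresis. Transiently transfected HepG2 cells were dosed for 24 h; activity fitted in both directions relative to DMSO controls.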

A short description of test [17]: ATG_GATA_CIS: Attagene CIS-FACTORIAL HepG2 Assay for human GATA Binding Protein (AID 2282944). To be noted: HepG2 GATA cis-element reporter, Attagene multiplex mRNA; actives raise or lower the signal. The method in brief: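 HepG2 cells transiently transfected with multiplexed cis-element reporter units reflecting endogenous transcription factor activity; reporter mRNA measured after 24 h dosing by RT-PCR, 6-FAM labeling, HpaI digestion and capillary electrophoresis. Bidirectional fitting versus DMSO baseline.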

The nature of test [18]: ATG_GLI_CIS: Attagene CIS-FACTORIAL HepG2 Assay for human Zinc Finger Protein GLI1 (AID 2282945). To be noted: HepG2, Attagene cis-factorial reporter mRNA, GLI element; actives raise or lower the signal. The method in brief:
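Transiently transfected HepG2 cells report endogenous transcription factor activity via cis-element-driven reporter units. After 24 h compound exposure, reporter mRNA was measured by RT-PCR with capillary electrophoresis; bidirectional fitting against DMSO baseline.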

A short description of test [19]: ATG_ERE_CIS: Attagene CIS-FACTORIAL HepG2 Assay for Estrogen Response Element (ERE) (AID 2282940). To be noted: HepG2 ERE cis-reporter, Attagene RNA transcript; actives raise or lower the signal. The method, boiled down:
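HepG2 cells transiently transfected with cis-promoter-driven multiplexed reporter transcription units report endogenous TF activity. After 24 h compound exposure, reporter mRNA is quantified by RT-PCR with capillary electrophoresis fluorescence; bidirectional fitting versus DMSO baseline.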

A short description of test [20]: ATG_DR4_LXR_CIS: Attagene CIS-FACTORIAL HepG2 Assay for human Liver X Receptor (LXR), DR4 submotif (AID 2282929). To be noted: HepG2 Attagene DR4 cis-reporter, mRNA transcription; actives raise or lower the signal. The method, boiled down:
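DR4 cis-reporter in HepG2, 24 h exposure. Detection: RT-PCR, 6-FAM labelling, CE fragment analysis. Endpoint fitted bidirectionally, DMSO = baseline.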

Calls of active or inactive are those of the source. The calls were made as follows: active = hit-call score of the fitted dose curve at least 0.9, where 1 is the maximum; inactive = score below 0.9.

Sequence of CCAAT/enhancer-binding protein beta (Homo sapiens) (P17676 whole entry, looked up): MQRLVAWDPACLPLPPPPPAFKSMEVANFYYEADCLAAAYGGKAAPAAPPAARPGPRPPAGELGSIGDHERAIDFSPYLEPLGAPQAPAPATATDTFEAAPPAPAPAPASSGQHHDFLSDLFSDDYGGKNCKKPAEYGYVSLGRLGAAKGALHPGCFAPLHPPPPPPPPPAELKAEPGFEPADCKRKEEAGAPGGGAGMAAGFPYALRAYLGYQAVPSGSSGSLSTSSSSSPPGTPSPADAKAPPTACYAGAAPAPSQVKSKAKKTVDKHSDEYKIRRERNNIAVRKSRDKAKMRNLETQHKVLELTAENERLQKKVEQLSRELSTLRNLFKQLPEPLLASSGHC
Sequence of Hepatocyte nuclear factor 3-beta (Homo sapiens) (Q9Y261 whole entry, looked up): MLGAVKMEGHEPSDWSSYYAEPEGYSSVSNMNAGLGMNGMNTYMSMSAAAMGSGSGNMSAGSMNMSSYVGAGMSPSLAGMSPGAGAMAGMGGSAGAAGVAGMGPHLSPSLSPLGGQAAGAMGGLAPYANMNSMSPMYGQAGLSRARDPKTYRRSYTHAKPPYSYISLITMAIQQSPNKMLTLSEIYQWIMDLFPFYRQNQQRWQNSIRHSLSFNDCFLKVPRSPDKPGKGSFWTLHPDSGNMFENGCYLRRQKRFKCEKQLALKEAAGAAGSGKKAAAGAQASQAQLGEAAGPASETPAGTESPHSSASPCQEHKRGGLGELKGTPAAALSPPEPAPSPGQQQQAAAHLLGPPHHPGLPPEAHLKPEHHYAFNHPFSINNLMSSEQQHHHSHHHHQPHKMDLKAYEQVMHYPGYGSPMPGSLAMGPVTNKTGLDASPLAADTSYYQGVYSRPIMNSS
Sequence of Transcription factor E2F1 (Homo sapiens) (Q01094 whole entry, looked up): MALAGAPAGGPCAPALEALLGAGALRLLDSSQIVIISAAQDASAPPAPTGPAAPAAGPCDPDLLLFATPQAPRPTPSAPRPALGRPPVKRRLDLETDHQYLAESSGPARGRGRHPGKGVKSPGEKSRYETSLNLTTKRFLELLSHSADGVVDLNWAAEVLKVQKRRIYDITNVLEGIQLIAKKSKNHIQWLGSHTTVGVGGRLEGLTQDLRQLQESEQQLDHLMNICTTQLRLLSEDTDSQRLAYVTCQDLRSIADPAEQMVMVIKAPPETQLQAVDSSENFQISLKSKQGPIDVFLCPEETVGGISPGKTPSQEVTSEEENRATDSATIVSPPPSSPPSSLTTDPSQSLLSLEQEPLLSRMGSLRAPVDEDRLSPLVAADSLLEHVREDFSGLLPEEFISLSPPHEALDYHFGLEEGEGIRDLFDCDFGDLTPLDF
Sequence of Retinoic acid receptor alpha (Homo sapiens) (P10276 whole entry, looked up): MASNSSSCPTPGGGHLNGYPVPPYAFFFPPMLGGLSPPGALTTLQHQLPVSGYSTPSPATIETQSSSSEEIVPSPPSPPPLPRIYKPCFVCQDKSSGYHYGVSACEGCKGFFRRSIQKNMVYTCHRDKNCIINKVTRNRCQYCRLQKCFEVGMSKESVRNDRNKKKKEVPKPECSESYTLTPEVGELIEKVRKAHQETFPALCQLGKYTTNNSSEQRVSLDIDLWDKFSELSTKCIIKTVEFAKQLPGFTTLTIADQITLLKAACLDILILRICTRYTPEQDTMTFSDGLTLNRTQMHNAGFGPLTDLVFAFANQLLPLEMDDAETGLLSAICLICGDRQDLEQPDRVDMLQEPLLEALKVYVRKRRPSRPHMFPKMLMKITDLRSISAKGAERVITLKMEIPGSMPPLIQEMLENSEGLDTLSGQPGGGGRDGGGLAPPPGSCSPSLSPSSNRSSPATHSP
Sequence of Aryl hydrocarbon receptor (Homo sapiens) (P35869 whole entry, looked up): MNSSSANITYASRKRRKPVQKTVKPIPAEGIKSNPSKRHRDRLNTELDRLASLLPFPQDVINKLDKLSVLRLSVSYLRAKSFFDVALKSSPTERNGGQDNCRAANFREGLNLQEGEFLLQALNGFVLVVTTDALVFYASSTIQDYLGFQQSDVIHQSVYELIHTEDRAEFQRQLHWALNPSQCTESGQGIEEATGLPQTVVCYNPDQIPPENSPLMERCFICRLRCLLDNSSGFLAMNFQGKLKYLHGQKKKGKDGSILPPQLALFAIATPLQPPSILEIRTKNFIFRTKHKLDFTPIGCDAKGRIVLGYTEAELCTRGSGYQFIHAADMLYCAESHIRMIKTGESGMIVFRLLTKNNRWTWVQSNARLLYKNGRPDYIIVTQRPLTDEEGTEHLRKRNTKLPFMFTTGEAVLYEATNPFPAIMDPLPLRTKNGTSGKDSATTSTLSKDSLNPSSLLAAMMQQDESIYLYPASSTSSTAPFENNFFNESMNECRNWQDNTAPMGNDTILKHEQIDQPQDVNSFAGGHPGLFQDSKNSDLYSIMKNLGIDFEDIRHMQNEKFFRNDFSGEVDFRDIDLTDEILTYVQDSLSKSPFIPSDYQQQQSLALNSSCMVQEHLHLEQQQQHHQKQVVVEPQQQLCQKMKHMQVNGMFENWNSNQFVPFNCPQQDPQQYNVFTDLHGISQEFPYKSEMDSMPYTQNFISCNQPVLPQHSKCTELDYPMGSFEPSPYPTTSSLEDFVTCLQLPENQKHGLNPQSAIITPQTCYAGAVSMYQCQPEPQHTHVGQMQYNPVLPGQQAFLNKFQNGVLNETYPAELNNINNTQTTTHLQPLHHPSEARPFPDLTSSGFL

As for `OCc1ccc(Cl)cc1Cl`, the result in test [1], in [2], in test [3], in [4], in [5] and in test [6] was inactive. Further, the result in [7], in [8], in [9], in test [10], in test [11] and in [12] was inactive. Also, the result in test [13], in test [14], in [15], in test [16], in test [17] and in test [18] was inactive.

As for `C=CC(C)(O)CCC=C(C)C` (stereo not given), the call in test [1], in test [2], in test [3], in test [4], in test [5] and in test [6] was inactive. The call in [7], in test [8], in test [9], in test [10], in [11] and in test [12] was inactive. Besides, the molecule was called inactive in test [13], in [14], in [15], in [16], in [17] and in [18].

In the case of `OCC(O)c1ccccc1` (stereo not given), the molecule was called inactive in [1], in test [2], in test [3], in [4], in [5] and in test [6]. Also, the outcome in test [7], in test [8], in test [9], in [10], in test [11] and in test [12] was inactive. Besides, the result in test [13], in test [19], in test [14], in test [15], in [16] and in test [17] was inactive. Also, the result in test [18] was inactive.

`Clc1ccc(C(c2ccccc2Cl)C(Cl)Cl)cc1` (stereo not given): the molecule was classed as inactive in test [1], in test [2], in test [6], in test [8], in test [9] and in test [10]. For the same molecule, the call in [11], in [12], in [14], in test [15] and in test [17] was inactive. Further, the AC50 (as a rule, the concentration at which the activity in the assay is half-maximal) was 100 µM (active) in [3], 25.2 µM (active) in test [20], 65.6 µM (active) in [4] and 53.7 µM (active) in test [18].

Source of the values: PubChem BioAssay (EPA / NIEHS).
